Assay results as given in PubChem BioAssay AID1946 (Johns Hopkins Ion Channel Center, 2009).
Screen size: about 2,400 compounds; about 180 (7.5%) were called active. For the sample, actives were picked, then their nearest neighbours and some compounds at random. A number with no mark means an inactive call.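 The calls were made as follows: active = readout below zero, meaning a drop past 3 SD under the dofetilide-free negative control mean; inactive = the rest.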

Each compound was assayed against Potassium voltage-gated channel subfamily KQT member 2 (Rattus norvegicus) (UniProt O88943) (assay: rat KCNQ2 channel inhibition by compounds alone, confirmation, counter-screen for hERG block protector project, cell-based, CHO, FluxOR thallium flux (AID 1946)). Conditions: CHO-KCNQ2 cells, FluxOR thallium flux fluorescence; at 10 µM; active compounds read low; zero marks the 3-SD hit cutoff.
Chain of Potassium voltage-gated channel subfamily KQT member 2 (Rattus norvegicus) (O88943 whole entry, looked up): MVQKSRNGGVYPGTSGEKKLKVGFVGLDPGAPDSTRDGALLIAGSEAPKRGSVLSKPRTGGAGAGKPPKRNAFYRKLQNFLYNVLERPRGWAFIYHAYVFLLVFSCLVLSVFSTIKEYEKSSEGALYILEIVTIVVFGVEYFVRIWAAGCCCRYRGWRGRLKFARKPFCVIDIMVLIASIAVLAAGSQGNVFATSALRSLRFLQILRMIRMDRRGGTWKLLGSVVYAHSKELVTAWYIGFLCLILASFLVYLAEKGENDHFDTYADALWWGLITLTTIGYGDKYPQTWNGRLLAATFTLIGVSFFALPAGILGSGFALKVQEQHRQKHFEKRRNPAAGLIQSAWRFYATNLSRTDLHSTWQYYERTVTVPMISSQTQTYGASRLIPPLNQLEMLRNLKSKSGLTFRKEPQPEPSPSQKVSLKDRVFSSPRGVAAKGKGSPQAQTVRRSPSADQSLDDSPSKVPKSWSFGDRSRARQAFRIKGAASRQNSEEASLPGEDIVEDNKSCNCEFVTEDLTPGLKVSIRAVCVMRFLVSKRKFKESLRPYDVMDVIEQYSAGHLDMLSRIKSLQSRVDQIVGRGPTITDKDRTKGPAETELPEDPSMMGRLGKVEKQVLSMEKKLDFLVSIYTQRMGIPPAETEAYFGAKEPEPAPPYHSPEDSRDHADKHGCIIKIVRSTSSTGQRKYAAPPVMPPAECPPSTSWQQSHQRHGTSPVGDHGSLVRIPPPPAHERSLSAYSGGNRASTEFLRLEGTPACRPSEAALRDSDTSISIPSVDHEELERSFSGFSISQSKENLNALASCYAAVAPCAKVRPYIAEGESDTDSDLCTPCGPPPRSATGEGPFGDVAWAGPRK

Compound	activity change vs negative control
Oc1c(Br)cc(Br)cc1C=Nc1ccc2[nH]ncc2c1	54.4%
Cc1ccc(C)n1-n1c(C)nc2scc(-c3ccccc3)c2c1=O	-3.2% (active)
CCOC(=O)c1sc2nc(C)nc(SCC(=O)N(C)C3CCS(=O)(=O)C3)c2c1C (centres undefined)	20.9%
CCN1C(=O)/C(=C/c2ccc(C)s2)NC1=S	65.6%
S=c1[nH]c(-c2ccccc2)cs1	85.5%
CCOC(=O)C(=CNc1cc(C)nn1C(C)(C)C)C(=O)OCC	13%
Cc1ccc(C(C#N)c2ccc3c(C(F)(F)F)cc(C(F)(F)F)nc3n2)cc1 (centres undefined)	17.2%
O=C(Nc1cccnc1)c1ccc(COc2ccccc2Br)o1	7.9%
COc1ccc(NC(=O)CN2C(=O)S/C(=C/c3cccn3-c3ccc(C(=O)O)cc3)C2=O)cc1	1%
S=C(Nc1ccc(Cl)cc1)c1nc2ccccc2s1	22%
O=C(CN1C(=O)S/C(=C\c2cccs2)C1=O)Nc1ccc(O)c(C(=O)O)c1	7.9%
Nc1nc2c(s1)CCc1c-2cnn1-c1ccccc1	-0.2% (active)
O=C(Nn1c(O)c(C=C2N=c3ccccc3=N2)sc1=S)c1cccc(Cl)c1	6.4%
CCOC(=O)c1sc2nc(C)[nH]c(=S)c2c1C	32.7%
CSc1nc2c(c(=O)[nH]1)C(c1ccccc1Cl)CC(=O)N2 (centres undefined)	1.5%
CC(C)NC(=O)Nc1n[nH]c(Nc2ccc(Cl)cc2)n1	34.6%
CCOc1ccc(NC(=O)CS(=O)CC(=O)NC2CCCc3ccccc32)cc1 (centres undefined)	8.3%
CCOC(=O)c1c(O)c2ccccc2n(C)c1=O	17.5%
S=c1[nH]cnc2scc(-c3ccc(Br)cc3)c12	28.5%
CCOC(=O)CSc1nnc(NC(=O)c2ccc3c(c2)OCO3)s1	5.6%
CCCOc1ccc(OC(=O)c2ccc(Br)o2)cc1	20.9%
CCc1ccc(S(=O)(=O)NC(=S)NC2CCCCC2)cc1	83.7%
CCOC(=O)N1CCN(c2c(-c3ccc(C)c(C)c3)c(=O)c2=O)CC1	20.5%
O=C(NC(=S)NCc1ccccc1)c1ccc(Br)o1	93.4%
S=c1[nH]cnc2scc(-c3ccc(Cl)cc3)c12	49.5%

Compound	activity change vs negative control
O=C(CSc1nnc(-c2ccncc2)o1)c1cccc([N+](=O)[O-])c1	-7.8% (active)
CCCOc1ccc(C(=O)NNC(=S)NC(=O)c2ccccc2)cc1	-1.3% (active)
CC(C)C(=O)Nc1cccc(C(=O)Nc2ccccc2C(=O)O)c1	13.7%
O=C(NC(=S)Nc1cc(C(F)(F)F)ccc1N1CCOCC1)c1ccco1	11.7%
O=C(NC(=S)Nc1ncc(Br)cc1Br)c1ccccc1	28.8%
C/C(=N\NC(=O)c1cc2ccccc2cc1O)c1ccc(C)o1	53.8%
CNC(=S)Nc1sc2c(c1C(=O)OC)CCC2	31.9%
O=C(NC(=S)N(CC1CCC1)CC1CCCO1)c1cccc([N+](=O)[O-])c1 (centres undefined)	63.2%
CSc1nc2sc3c(c2c(=S)[nH]1)CC(C)(C)OC3	95%
Cc1cc(Cl)ccc1OC(C)C(=O)NCCc1ccc2c(c1)OCCO2 (centres undefined)	-9.4% (active)
CCOc1ccc(NC(=S)NS(=O)(=O)c2cc(Br)ccc2OCC)cc1	50.4%
O=c1oc2ccccc2c(Cl)c1CN1CCCCC1	32.3%
C=CCn1c(O)c(N=NC(=S)Nc2ccc(OC)cc2)c2ccccc21	39.5%
O=S(=O)(c1ccc(F)cc1)N1CCN(c2ccc(F)cc2)CC1	0.8%
Cc1nc(SCC(=O)NCC2CCCO2)c2c3c(sc2n1)CCCC3 (centres undefined)	32.5%
O=C(NC(=S)Nc1ccccc1)c1ccc(Br)o1	34.7%
O=C(Nc1cccc(N=Cc2cc(Cl)cc(Br)c2O)c1)c1ccco1	53.8%
Fc1cccc2sc(Nc3nnc(-c4ccccc4)o3)nc12	109%
CCOC(=O)N/N=C/C=C/c1ccccc1[N+](=O)[O-]	28.8%
C=CCn1c(O)c(N=NC(=S)Nc2ccccc2F)c2cc(S(=O)(=O)N3CCOCC3)ccc21	-2.3% (active)
COc1ccccc1-n1cnc2cc(NS(=O)(=O)c3ccc(Br)cc3)ccc21	-2.5% (active)
Cc1ccc(C(=O)Nc2nc3ccccc3c(=O)s2)cc1	22.4%
COc1ccccc1Nc1nnc(SCC(=O)Nc2nc(-c3ccc(F)cc3)cs2)s1	9.1%
Cn1c(=S)[nH]c2sc3c(c2c1=O)CCC(C(C)(C)C)C3 (centres undefined)	99.8%
COc1ccc(-n2c(=S)[nH]c3ccccc3c2=S)cc1	22.2%

Compound	activity change vs negative control
COc1ccc(C(=O)N2CCN(Cc3ccc4c(c3)OCO4)CC2)cc1[N+](=O)[O-]	4.4%
COc1ccccc1C1C(C(=O)c2ccc(C)o2)=C(O)C(=O)N1c1cc(C)on1 (centres undefined)	14.4%
S=c1[nH]nc(-c2ccco2)n1/N=C/C(Cl)=C/c1ccccc1	10.3%
O=C(COc1ccc(Cl)cc1Cl)NC(=S)Nc1ccccc1C(=O)O	10.9%
CCOc1ccc(-c2cccc(NC(=O)c3ccc(Br)o3)c2)nn1	-8.6% (active)
Cc1ccc(C(=O)NC(=S)N(C)C2CCCCC2)cc1Br	17.4%
O=C(O)CSc1nc2ccccc2nc1Cc1ccccc1F	29.1%
Cc1cc(C)nc(NS(=O)(=O)c2ccc(NC(=O)Cc3ccccc3)cc2)n1	12.6%
O=c1c2cc(Cl)ccc2nc(-c2ccc(Cl)c(Cl)c2)n1O	150%
O=C(CS(=O)(=O)Cc1ccccc1)Nc1ccc(Cl)cn1	7.9%
O=c1c2cc(Br)ccc2nc(-c2ccc([N+](=O)[O-])cc2)n1O	66.7%
O=C(O)CSCc1c(F)cccc1Cl	-3.5% (active)
COC(=O)c1sc(NC(=S)NC(=O)c2ccccc2C)nc1C	41%
Cn1nc(C(F)(F)F)c(-c2ccc(Br)cc2)c1NC(=O)c1cccnc1	-6.8% (active)
CCOC(=O)C1CCN(S(=O)(=O)c2cccc3nonc23)CC1	20.3%
CCOC(=O)Cc1csc(NC(=S)NC(=O)C(C)(C)C)n1	28.2%
C/C(O)=C/c1nc2ccccc2[nH]c1=O	-2% (active)
COCCNC(=O)C(c1ccc(C)o1)N(Cc1ccc(OC)cc1)C(=O)Cn1nnc2ccccc21 (centres undefined)	33.6%
Cc1cccc(N2CCN(C(=O)CNC(=O)c3cccc([N+](=O)[O-])c3)CC2)c1C	1.9%
Cc1ccc(C(=C2C3C=CC2C2C(=O)NC(=O)C32)c2ccc(C)cc2)cc1 (centres undefined)	-2.6% (active)
Cn1ncc2c(NNC(=O)c3ccc(O)cc3)ncnc21	-3.1% (active)
Cc1cc(-c2nnc(SCC(=O)Nc3ccc(C(F)(F)F)cc3)n2C)no1	8.3%
CC(=O)Nc1ccc(S(=O)(=O)N2CCC(C(=O)O)CC2)cc1	-3% (active)
Cc1cc(C)c2nc(NC(=O)C3CCCO3)sc2c1 (centres undefined)	-2.4% (active)
C=CCN(c1ccc(C(=O)NC(C)C)cc1)S(C)(=O)=O	-2.3% (active)

Compound	activity change vs negative control
Cc1nc2ccccc2n1-c1ccccc1	19.5%
C=CCN(CC=C)C(=S)NC(=O)c1ccc([N+](=O)[O-])cc1	72.2%
Cc1ccc2cc(CCNC(=O)C(=O)c3c(C)[nH]c4ccccc34)c(=O)[nH]c2c1	0.8%
Cc1ccc(NC(=O)C(=O)NNC(=O)c2cccs2)cc1	83.8%
C=CCNC(=S)Nc1sc2c(c1C(=O)OCC)CC(C)(CC)OC2 (centres undefined)	38.9%
Cc1ccccc1Cn1nc(C)c(NC(=O)c2ccccc2)c1C	73%
COc1ccccc1C(=O)NNC(=O)C(=O)NCc1ccccc1	41.8%
O=C(NC(=S)N1CCCCCC1)c1ccc(Cl)cc1Cl	30.8%
CC(CCc1ccccc1)NC(=S)NC(=O)c1ccco1 (centres undefined)	43%
Oc1ccc(Cl)cc1C1=NNC(c2cccs2)C1 (centres undefined)	36.9%
CC1CCN(S(=O)(=O)c2ccc3nc(N4CCN(c5ccccc5)CC4)ccc3c2)CC1	4.3%
CCC1CCc2c(sc(NC(=O)C3CC=CCC3C(=O)O)c2C#N)C1 (centres undefined)	32.7%
Cc1ccc(NC(=O)CSc2nnc(-c3cccnc3)n2-c2ccc(C)cc2)cc1	12.3%
Cc1ccc(C(=O)NC(=S)N(C)Cc2ccccc2)cc1	28.6%
C/C(=N\NC(N)=S)c1ccncc1	19.1%
COC(=O)CNc1nc(Cl)nc(Nc2ccc(C)cc2)n1	-0.4% (active)
O=C(Nc1nnc(-c2ccc3c(c2)CCCC3)o1)C1COc2ccccc2O1 (centres undefined)	28%
COc1ccc(C(=O)NNC(=O)C(=O)Nc2ccc(C)cc2)cc1	36.9%
COC(=O)c1c(NC(=S)Nc2ccc(F)cc2[N+](=O)[O-])sc2c1CCCCC2	25.2%
COc1cccc(C2C3=C(N=c4s/c(=C\c5ccc(OCC(=O)O)cc5)c(=O)n42)c2ccccc2CC3)c1 (centres undefined)	-16.7% (active)
CN(C(=S)NC(=O)c1ccccc1)C1CCCCC1	29.8%
CC(C)(C)c1ccc(/C=C/C(=O)N2CCCCC2)cc1	32.8%
O=C(Nc1ccc(Cl)c(-c2nc3ccccc3[nH]2)c1)c1cccnc1	-19.3% (active)
C=CCNC(=S)Nc1nc2c(cc1C(=O)OCC)CCCC2	15.6%
